Consider 34 compounds from PubChem BioAssay (NCATS).

Inconclusive results are not listed. Where a call stands in place of a potency, no number is given. Active and inactive are the calls of the source. Calls come from the whole dose curve; as a rule, active = well fitted inhibition curve with a large enough effect; inconclusive = small, poorly fitted or top-dose-only effect; inactive = flat fitted curve, though single readings scatter.

Chain of Luciferin 4-monooxygenase (Photinus pyralis) (P08659 whole entry, looked up): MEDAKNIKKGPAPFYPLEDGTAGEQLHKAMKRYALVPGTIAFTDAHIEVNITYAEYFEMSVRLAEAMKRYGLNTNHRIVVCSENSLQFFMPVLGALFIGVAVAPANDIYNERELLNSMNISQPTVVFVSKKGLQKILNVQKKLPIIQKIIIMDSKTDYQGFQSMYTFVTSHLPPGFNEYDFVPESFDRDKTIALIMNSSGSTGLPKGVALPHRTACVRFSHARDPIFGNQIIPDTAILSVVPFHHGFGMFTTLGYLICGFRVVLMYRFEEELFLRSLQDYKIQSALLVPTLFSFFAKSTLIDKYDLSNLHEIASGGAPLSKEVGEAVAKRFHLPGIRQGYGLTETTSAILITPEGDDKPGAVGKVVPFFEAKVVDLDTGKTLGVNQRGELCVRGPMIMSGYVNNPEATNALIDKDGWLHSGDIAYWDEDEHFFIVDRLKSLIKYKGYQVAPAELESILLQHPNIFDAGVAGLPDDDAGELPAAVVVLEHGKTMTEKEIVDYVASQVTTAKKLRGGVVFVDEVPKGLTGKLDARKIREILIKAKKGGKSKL

This experiment deals with Luciferin 4-monooxygenase (Photinus pyralis) (UniProt P08659). The experiment in a line: Biochemical firefly luciferase enzyme assay for NPC (AID 624030).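 Note: purified P. pyralis luciferase at 10 nM with luciferin and ATP substrate; nearly all actives have a fitted effect of over 70% in size.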 The settings on record: purified P. pyralis luciferase, luminescence, 5 min; series mostly up to 58.6 µM. Summed up:
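Counter-screen for direct inhibition of the luciferase enzyme by approved-drug library compounds, run at 10 nM enzyme in 50 mM Tris acetate (final). Luminescence was read within 5 min of enzyme-buffer addition and normalized to PTC124 versus DMSO (0%).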
Turning to `CC(=O)N[C@@H](CCC(=O)O)C(=O)O`, the Potency result was “inactive”. In the case of `N#CCC(=O)NN` it was “inactive”; in that of `CCC(C(=O)OCCOCCN(CC)CC)c1ccccc1` (centres undefined), “inactive”. As for `OCc1ccccn1`, the Potency entry is “inactive”.

Turning to `CCOC(=O)c1c(N)sc2c1CCN(Cc1ccccc1)C2`, the Potency result is “inactive”.

`CCN(CC)CCNC(=O)COc1ccc(OC)cc1`: the Potency entry was “inactive”. Consider `CCCCCCCCNC(C)C(O)c1ccc(SC(C)C)cc1` (centres undefined), for which the Potency result was “inactive”. In the case of `O=C(O)c1ccc(S(=O)(=O)N(Cl)Cl)cc1` it was “inactive”; in that of `Cc1cccc(C)c1NC(=O)c1ccccc1C(=O)O`, “inactive”. The value for `COc1ccc(CCN(C)CCCN2CCc3cc(OC)c(OC)cc3CC2=O)cc1OC` was “inactive”; that for `CC(=O)Oc1ccc(C)cc1` was “inactive”; that for `C[N+]1(C)CCC(=C(c2ccccc2)c2ccccc2)CC1` was “inactive”. The value for `CC(=O)NC(=O)c1ccccc1O` was “inactive”; that for `Cc1cc(NS(=O)(=O)c2ccc(N)cc2)nc(C)n1` was “inactive”.

For the compound `CC(C)CCCC(C)N` (centres undefined), the Potency result was “inactive”. In the case of `FC1(F)C(F)(F)C(F)(F)C2(F)C(F)(F)C(F)(F)C(F)(F)C(F)(F)C2(F)C1(F)F` (centres undefined) it was “inactive”; in that of `Cc1ccc(S(=O)(=O)NC(=O)NC2CCCC2)cc1`, “inactive”; in that of `CCCc1ncc(C[n+]2ccccc2C)c(N)n1`, “inactive”. The value for `CC(=O)Nc1ccc(S(=O)(=O)Nc2ccc([N+](=O)[O-])cc2)cc1` was “inactive”; that for `CN1CCN(c2c(F)cc3c(=O)c(C(=O)O)cn4c3c2SCC4)CC1` was “inactive”; that for `CN(C)C(=O)Nc1ccc(Cl)c(Cl)c1` was “inactive”. In the case of `CC[N+](C)(CC)CCOC(=O)C(O)(c1ccccc1)C1CCCCC1` (centres undefined) it was “inactive”; in that of `CNCCc1ccccn1`, “inactive”. As to `COc1ccc(CN(CCN(C)C)c2ncccn2)cc1`, the Potency entry was “inactive”. In the case of `CC(C)(C)NC[C@H](O)COc1cccc2c1CCCC2=O` it was “inactive”; in that of `Cc1cccc(C)c1NC(=O)CN1CCCCCC1`, “inactive”. The value for `OC1C(O)C(O)C(O)C(O)C1O` (centres undefined) was “inactive”; that for `CC(=O)Nc1ccc(OC(=O)c2ccccc2OC(C)=O)cc1` was “inactive”; that for `CC(=O)Nc1ccc(OCC(O)CNC(C)C)cc1` (centres undefined) was “inactive”.

With `NS(=O)(=O)c1ccc(Cl)c(S(N)(=O)=O)c1`, the Potency entry is “inactive”.

With `COc1cc(NS(=O)(=O)c2ccc(N)cc2)ncn1`, the Potency result was “inactive”. With `CC(=O)OCC(=O)[C@H]1CC[C@H]2[C@@H]3CCC4=CC(=O)CC[C@]4(C)[C@H]3CC[C@]12C`, the Potency entry was “inactive”. As to `Cc1nc(-c2ccc(Cl)cc2)oc1COC(C)(C)C(=O)O`, the Potency entry was “inactive”. The value for `N=C(N)N1CCc2ccccc2C1` was “inactive”.
